Measured values: PubChem BioAssay (NCATS)
Inconclusive results are not listed. Where a call stands in place of a potency, no number is given. Values without a mark were called inactive. Activity calls are given as the source filed them. Calls follow the shape of the dose curve; as a rule, active = well fitted cell-killing curve with a large enough effect; inconclusive = small, poorly fitted or top-dose-only effect, or effect the other way; inactive = flat fitted curve, though single readings scatter.

Columns and labels:
Assay in all cases: Primary qHTS to identify gynecologic anti-cancer compounds using libraries of approved drugs and bioactive compounds (AID 1345084); also: nearly all actives have a fitted effect of over 55% in size
Settings in all cases: Gynecologic cancer cell panel viability, ATPlite luminescence, 48 h; series mostly up to 57.5 µM
SKOV3 = system: SKOV3
In short: (§1)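 Five-concentration response, 48 h; readout is ATP-driven luciferase luminescence.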

Tov-21-G = system: Tov-21-G
In short: as §1

Tov112D = system: Tov112D
In short: as §1
Potency is read from the fitted curve at half-maximal effect.

C=C(C)C(=O)O[C@H]1[C@H]2C(=C)C(=O)O[C@@H]2C[C@@H](C)[C@@H]2O[C@@H]2C(=O)[C@](C)(O)[C@@H]1OC(=O)C(=C)C was tested, and the Potency (SKOV3) was 10 µM (active).

CC(C)NCCCn1c(Sc2cc3c(cc2I)OCO3)nc2c(N)ncnc21 was tested, and the Potency (SKOV3) was 2 µM (active), the Potency (Tov-21-G) was 0.501 µM (active) and the Potency (Tov112D) was 0.891 µM (active).

For Cn1ncc(Cl)c1-c1cc(C(=O)N[C@H](CN)Cc2ccc(F)c(F)c2)oc1Cl, the Potency (SKOV3) was 4.47 µM (active) and the Potency (Tov-21-G) was 0.708 µM (active).

With O=C(NCCCc1ccccc1)c1cccc(-c2cc(O)c3ncccc3c2)c1 the Potency (SKOV3) was 11.2 µM (active), the Potency (Tov-21-G) was “inactive” and the Potency (Tov112D) was 17.8 µM (active).

CC(C)(O)c1ccn2c(-c3ccc(F)c(-c4ccc(F)cc4C#N)c3)cnc2c1F was tested, and the Potency (SKOV3) was “inactive”, the Potency (Tov-21-G) was “inactive” and the Potency (Tov112D) was “inactive”.

For Cc1ccc(-c2cn3c4c(sc3n2)CCCC4)cc1, the Potency (SKOV3) was 15.8 µM (active), the Potency (Tov-21-G) was 12.6 µM (active) and the Potency (Tov112D) was 12.6 µM (active).

For C=CC(=O)N1CC(N2CCN(C(=O)CNc3cc(C4CC4)c(Cl)cc3O)CC2)C1, the Potency (SKOV3) was “inactive”, the Potency (Tov-21-G) was “inactive” and the Potency (Tov112D) was “inactive”.

In the case of CC(=O)C1(C)CCC2C3C=C(C)C4=CC(=O)CCC4(C)C3CCC21C (stereo unspecified), the Potency (SKOV3) is reported as “inactive”, the Potency (Tov-21-G) is reported as “inactive” and the Potency (Tov112D) is reported as “inactive”.

C=C[C@H](/C=C\c1ccc(O)cc1)c1ccc(O)cc1 was tested, and the Potency (SKOV3) was “inactive”, the Potency (Tov-21-G) was “inactive” and the Potency (Tov112D) was “inactive”.

With COc1ccccc1-c1ccc(-c2cn(C(=O)N3CCCCC3Cc3ccccc3)nn2)cc1 (stereo unspecified) the Potency (SKOV3) was “inactive”, the Potency (Tov-21-G) was “inactive” and the Potency (Tov112D) was “inactive”.

For COC(=O)c1ccc2c(c1)[nH]c1ncnc(NCCCN3CCCCC3)c12, the Potency (SKOV3) was “inactive”, the Potency (Tov-21-G) was “inactive” and the Potency (Tov112D) was “inactive”.

In the case of CC(C)C[C@H](C(=O)O)c1cc(-c2ccc(C(F)(F)F)cc2)cc(-c2ccc(C(F)(F)F)cc2)c1, the Potency (SKOV3) is reported as “inactive”, the Potency (Tov-21-G) is reported as “inactive” and the Potency (Tov112D) is reported as “inactive”.

For O=C(Nc1ccc(-c2ccc(Cl)c(Cl)c2)cc1)C1=C(O)c2ccccc2S(=O)(=O)N1, the Potency (SKOV3) was “inactive”, the Potency (Tov-21-G) was “inactive” and the Potency (Tov112D) was “inactive”.

In the case of CC(C)(C)c1ccc2c(c1)CC[C@H]2NC(=O)Nc1cccc2[nH]ncc12, the Potency (SKOV3) is reported as “inactive”, the Potency (Tov-21-G) is reported as “inactive” and the Potency (Tov112D) is reported as “inactive”.

For C/C=C\NC(=O)C1NC(=O)C(CC(N)=O)NC(=O)C(NC(=O)C(=O)C(C)CC)Cc2ccc(O)c(c2)-c2cccc3c2NC(=O)C3(O)C1O (stereo unspecified), the Potency (SKOV3) was “inactive”, the Potency (Tov-21-G) was 4.47 µM (active) and the Potency (Tov112D) was “inactive”.

In the case of O=C(NCc1cccs1)c1cc2nc(-c3ccco3)cc(C(F)(F)Cl)n2n1, the Potency (SKOV3) is reported as “inactive”, the Potency (Tov-21-G) is reported as “inactive” and the Potency (Tov112D) is reported as “inactive”.

For Cc1cc(OCCCS(C)(=O)=O)cc(C)c1-c1cccc(COc2ccc3c(c2)OCC3CC(=O)O)c1 (stereo unspecified), the Potency (SKOV3) was “inactive”, the Potency (Tov-21-G) was “inactive” and the Potency (Tov112D) was “inactive”.

CCCOc1ccc(S(=O)(=O)N2CCN(CCO)CC2)cc1-c1nc2c(CCC)cn(CC)c2c(=O)[nH]1 was tested, and the Potency (SKOV3) was “inactive”, the Potency (Tov-21-G) was “inactive” and the Potency (Tov112D) was “inactive”.

In the case of CN1CCN(c2ccc(Nc3cc(-c4cccc(-n5ccc6cc(C7CC7)cc(F)c6c5=O)c4CO)cn(C)c3=O)nc2)CC1, the Potency (SKOV3) is reported as “inactive”, the Potency (Tov-21-G) is reported as “inactive” and the Potency (Tov112D) is reported as “inactive”.

With Cc1nc(NC(=O)N2CCCC2C(N)=O)sc1-c1ccnc(C(C)(C)C(F)(F)F)c1 (stereo unspecified) the Potency (SKOV3) was 8.91 µM (active), the Potency (Tov-21-G) was “inactive” and the Potency (Tov112D) was “inactive”.

With CC(C)(O)C1CC(=O)C2(C)C(CCC3(C)C(c4ccoc4)OC(=O)C4OC432)C12CCC(=O)OC2 (stereo unspecified) the Potency (SKOV3) was “inactive”, the Potency (Tov-21-G) was “inactive” and the Potency (Tov112D) was “inactive”.

For O=C(NCCCN1CCOCC1)c1cnn2c(-c3ccccc3)cc(-c3ccccc3)nc12, the Potency (SKOV3) was “inactive”, the Potency (Tov-21-G) was “inactive” and the Potency (Tov112D) was “inactive”.

CNc1cccc(CCOc2ccc3c(c2)CN(CC(F)(F)F)C(=O)[C@H](CC(=O)O)C3)n1 was tested, and the Potency (SKOV3) was 1.78 µM (active), the Potency (Tov-21-G) was 0.501 µM (active) and the Potency (Tov112D) was “inactive”.

For CCS(=O)c1nc(-c2cccc(OCc3ccccc3)c2)cc(C(F)(F)F)n1 (stereo unspecified), the Potency (SKOV3) was “inactive”, the Potency (Tov-21-G) was “inactive” and the Potency (Tov112D) was “inactive”.

In the case of CCC(C)C1NC(=O)C(Cc2ccccc2)NC(=O)C(CCCCCC(=O)C(O)CO)NC(=O)C2CCCCN2C1=O (stereo unspecified), the Potency (SKOV3) is reported as “inactive”, the Potency (Tov-21-G) is reported as “inactive” and the Potency (Tov112D) is reported as “inactive”.

O=C(Nc1ccc(-n2nc(C(F)(F)F)cc2C(F)(F)F)cc1)c1ccncc1F was tested, and the Potency (SKOV3) was “inactive”, the Potency (Tov-21-G) was “inactive” and the Potency (Tov112D) was “inactive”.

In the case of NC(=O)c1cccc2[nH]c(-c3ccc(C4CCCN4)cc3F)nc12 (stereo unspecified), the Potency (SKOV3) is reported as 14.1 µM (active), the Potency (Tov-21-G) is reported as 12.6 µM (active) and the Potency (Tov112D) is reported as 15.8 µM (active).

With Cc1cc(OCCCS(C)(=O)=O)cc(C)c1-c1cccc(COc2ccc(C3=CC(=O)NS3=O)cc2)c1 (stereo unspecified) the Potency (SKOV3) was “inactive”, the Potency (Tov-21-G) was “inactive” and the Potency (Tov112D) was “inactive”.

For CC1(CO)CC(O)[C@]2(C(=O)O)CCC34CC3(C=CC3[C@]5(C)C(CC[C@]34C)C(C)(CO)[C@@H](O)[C@H](O)[C@@H]5O)C2C1 (stereo partly specified), the Potency (SKOV3) was “inactive”, the Potency (Tov-21-G) was “inactive” and the Potency (Tov112D) was “inactive”.

In the case of Clc1ccc(Nc2nc3ccccc3c3nc(C4CCCCC4)[nH]c23)cc1Cl, the Potency (SKOV3) is reported as “inactive”, the Potency (Tov-21-G) is reported as “inactive” and the Potency (Tov112D) is reported as “inactive”.

In the case of COc1ccc2c(NC(=O)Nc3cccc(C(F)(F)F)n3)ccnc2c1, the Potency (SKOV3) is reported as “inactive”, the Potency (Tov-21-G) is reported as “inactive” and the Potency (Tov112D) is reported as “inactive”.

C=C1CCC2[C@](C)(CCC[C@@]2(C)C=O)[C@H]1CC/C(C)=C/CO (stereo partly specified) was tested, and the Potency (SKOV3) was “inactive”, the Potency (Tov-21-G) was “inactive” and the Potency (Tov112D) was “inactive”.

CC(C)(C)c1ccc(NC(=O)N2CCN(c3ncccc3Cl)CC2)cc1 was tested, and the Potency (SKOV3) was 22.4 µM (active), the Potency (Tov-21-G) was “inactive” and the Potency (Tov112D) was “inactive”.

COc1ccc(NC(=O)c2ccc(-c3ccc(-c4nnc(C)o4)cc3C)cc2)cc1N1CCN(C)CC1 was tested, and the Potency (SKOV3) was “inactive”, the Potency (Tov-21-G) was “inactive” and the Potency (Tov112D) was “inactive”.

With Cc1c(C(=O)Nc2ccc(N3CCC(N4CCOCC4)CC3)c(C#N)c2)cnn1-c1ccc(Cl)cc1 the Potency (SKOV3) was “inactive”, the Potency (Tov-21-G) was “inactive” and the Potency (Tov112D) was “inactive”.

CCC(C)C(=O)OC12C(OC(C)=O)C(C)C3(O)C(C=C(CO)CC4(O)C(=O)C(C)=CC43)C1C2(C)C (stereo unspecified) was tested, and the Potency (SKOV3) was “inactive”, the Potency (Tov-21-G) was “inactive” and the Potency (Tov112D) was “inactive”.

C[C@H]1CC[C@@]2(OC1)O[C@H]1CC3[C@@H]4CC[C@@H]5C[C@@H](O[C@@H]6O[C@H](CO)[C@@H](O[C@@H]7O[C@@H](C)[C@H](O)[C@@H](O)[C@H]7O)[C@H](O)[C@H]6O[C@@H]6O[C@H](CO)[C@@H](O)[C@H](O)[C@H]6O)CC[C@]5(C)C4CC[C@]3(C)[C@H]1[C@@H]2C (stereo partly specified) was tested, and the activity change, negative = cytotoxicity (SKOV3) was -15.8% [at 11.6 µM], the activity change, negative = cytotoxicity (Tov-21-G) was -2.16% [at 11.6 µM] and the activity change, negative = cytotoxicity (Tov112D) was -1.68% [at 11.6 µM].

For CNc1nc(Nc2ccc(C(=O)N3CCOCC3)cc2OC)nc2[nH]cc(Cl)c12, the Potency (SKOV3) was “inactive”, the Potency (Tov-21-G) was “inactive” and the Potency (Tov112D) was “inactive”.

In the case of COc1ccc(S(=O)(=O)n2cnc3cc(C)c(C)cc32)cc1, the Potency (SKOV3) is reported as “inactive”, the Potency (Tov-21-G) is reported as “inactive” and the Potency (Tov112D) is reported as “inactive”.

With COc1ccc(CN2CCN(C(=O)CCNC(=O)c3ccc(C(C)(C)C)cc3)CC2)cc1 the Potency (SKOV3) was “inactive”, the Potency (Tov-21-G) was “inactive” and the Potency (Tov112D) was “inactive”.

C[C@@H]1O[C@@H](O[C@H]2CC[C@@]3(C)C(CC[C@]4(C)C3CC=C3[C@@H]5CC(C)(C)CC[C@]5(C(=O)O[C@@H]5O[C@H](CO)[C@@H](O)[C@H](O)[C@H]5O)CC[C@]34C)[C@]2(C)CO)[C@H](O)[C@H](O[C@@H]2O[C@H](CO)[C@@H](O)[C@H](O)[C@H]2O)[C@H]1O (stereo partly specified) was tested, and the activity change, negative = cytotoxicity (SKOV3) was 8.14% [at 11.6 µM], the activity change, negative = cytotoxicity (Tov-21-G) was -24% [at 11.6 µM] and the activity change, negative = cytotoxicity (Tov112D) was 1.58% [at 11.6 µM].

In the case of COc1ccc(C#Cc2ccc(C(=O)N3CCC[C@@H](O)C3)c(F)c2)cc1, the Potency (SKOV3) is reported as 8.91 µM (active), the Potency (Tov-21-G) is reported as 7.08 µM (active) and the Potency (Tov112D) is reported as 8.91 µM (active).

With COC1=CC(=O)O/C1=C(/OC)[C@@H]1O[C@H]1c1ccccc1 the Potency (SKOV3) was “inactive”, the Potency (Tov-21-G) was “inactive” and the Potency (Tov112D) was “inactive”.

With C[C@@H]1CCCN1CCc1cc2cc(-c3ccc(C#N)cc3)ccc2o1 the Potency (SKOV3) was “inactive”, the Potency (Tov-21-G) was “inactive” and the Potency (Tov112D) was “inactive”.

In the case of CC1CC(=O)C2=C(C1)C1OC1C1(O)C2C(=O)c2cccc(O)c2C1O (stereo unspecified), the Potency (SKOV3) is reported as “inactive” and the Potency (Tov112D) is reported as 0.0891 µM (active).

For C=C1C(=O)O[C@@H]2/C=C(\C)CC/C=C(\C)CC[C@@H]12, the Potency (SKOV3) was “inactive” and the Potency (Tov112D) was “inactive”.

c1ccc(-c2ccc(CNc3nc(-c4ccccn4)nnc3-c3ccccc3)cc2)cc1 was tested, and the Potency (SKOV3) was 12.6 µM (active) and the Potency (Tov112D) was 11.2 µM (active).

For CC(C)CCCCC(=O)N[C@@H](CO)C(=O)N[C@@H](CC(C)C)C(=O)[C@@]1(CO)CO1, the Potency (SKOV3) was “inactive” and the Potency (Tov112D) was “inactive”.

In the case of C/C(=C\Cc1c(O)c(Cl)c(C)c(C=O)c1O)CC/C=C(\C)[C@H]1CC(=O)C(C)(C)O1, the Potency (SKOV3) is reported as “inactive” and the Potency (Tov112D) is reported as “inactive”.

Nc1ncnc2c1c(-c1ccc(Cl)cc1)nn2-c1cccc(-c2cnnn2Cc2cccc(-c3ccccc3)c2)c1 was tested, and the Potency (SKOV3) was “inactive”, the Potency (Tov-21-G) was “inactive” and the Potency (Tov112D) was “inactive”.

In the case of C=C(C)C(=O)OC1CC(CO)CCC/C(CO)=C/C2OC(=O)C(=C)C21 (stereo unspecified), the Potency (SKOV3) is reported as “inactive” and the Potency (Tov112D) is reported as “inactive”.

In the case of O=C(NCCCn1ccnc1)c1cc(-c2ccco2)on1, the Potency (SKOV3) is reported as “inactive” and the Potency (Tov112D) is reported as “inactive”.
